# Out of some 330,000 compounds screened, about 4,400 (1.3%) were called active. The entries come from a sample that favours actives as a whole. A number with no mark means an inactive call.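 Rule for the calls: active = growth inhibition of the mutant yeast at or above 50%; inactive = the rest.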
# Experiment: growth inhibition of tim23-1 ts yeast – luminescence, uHTS, primary screen (AID 463212);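 note: temperature-sensitive mutant grown at 25 °C; plate controls were DMSO-treated mutant yeast for no effect and medium wells lacking yeast for full effect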
# Details: S. cerevisiae tim23-1 growth, BacTiter-Glo luminescence, 24 h; at 20 µM; hits give high values
row,SMILES,inhibition
1,O=C(Nc1ccccc1F)c1ccccc1-c1ccc(C(F)(F)F)cc1,16%
2,O=C(COC(=O)CNC(=O)C1CCCCC1)Nc1cccc(F)c1,17.5%
3,CCn1c(=O)c(C(=O)NCc2ccc3c(c2)OCO3)c(O)c2ccccc21,28.6%
4,CCCC(C)c1nnc(NC(=O)C2CC(=O)N(c3ccc(OCC)cc3)C2)s1 (stereo unspecified),16%
5,Cc1ccc(C2CC(=O)NC(SCC(=O)OCc3ccccc3)=C2C#N)o1 (stereo unspecified),59.1% (active)
6,C=CCOc1ccc(/C=C2/C(=O)ON=C2C)cc1OCC,22.6%
7,CC(=O)N1CCOc2ccc(S(=O)(=O)N3CCN(c4cccc(C(F)(F)F)c4)CC3)cc21,36.1%
8,CCN1C(=O)/C(=C2\SC(N3CCCCC3)=NC2=O)c2ccccc21,54.8% (active)
9,COc1ccc(/C=C2/C(=O)N(c3ccccc3)N=C2C)c(OC)c1,52.9% (active)
10,CCOc1cccc(=O)c2c(C)n(CC3CCCO3)c(C)c12 (stereo unspecified),-1.14%
11,CC(=O)Nc1ccc(Oc2ccc3c(c2)C(=O)NC3=O)cc1,-0.541%
12,Cc1ccc(NC(=O)C(=O)NCc2ccc(/C=N/NC(=O)c3c(C)nc4cc(C)ccn34)o2)cc1,13.6%
13,CCc1ccc(Nc2n[n+](-c3ccccc3)c(-c3cccc(Cl)c3Cl)s2)cc1,36.3%
14,COC(=O)c1cn(C)c2ccc(S(=O)(=O)N3CC(C)CC(C)C3)cc2c1=O (stereo unspecified),17.1%
15,Cc1cc(/C=C(/C#N)C(=O)Nc2ccc(Cl)cc2)c(C)n1-c1cccnc1,5.94%
16,O=S(=O)(Nc1ccc(-c2ccc(N3CCOCC3)nn2)cc1)c1cc(Cl)ccc1Cl,36%
17,CCCCC(CC)CNC(=O)C(=O)C1C(=O)Nc2ccccc21 (stereo unspecified),51.7% (active)
18,COc1ccc(CCNC(=O)CCCCCNC(=O)N2CCn3c2nc2ccccc23)cc1OC,15%
19,O=C1CC(Sc2ncn[nH]2)C(=O)N1c1ccccc1 (stereo unspecified),51% (active)
20,CCn1cc(C(=O)NC2CCCCCC2)c(=O)c2cc(S(=O)(=O)N3CCCCC3)ccc21,12.1%
21,COc1ccc(OCC(=O)Nc2ccc(NC(=O)c3ccco3)c(C)c2)cc1,16.1%

row,SMILES,inhibition
1,Cc1ccc(NC(=O)c2cc(-c3ccccc3O)n[nH]2)cc1C,-2.65%
2,COc1ccc(-c2cc3ncccc3cn2)cc1,9.46%
3,Oc1c(CN2CCCC2)cc(COCc2ccccc2)c2cccnc12,12.2%
4,CC(C)c1ccc(NC(=O)[C@@H](NC(=O)N2CC(=O)Nc3ccccc32)C(C)C)cc1,10.9%
5,Cc1sc2ncnc(Sc3nc4ccccc4s3)c2c1C,14.7%
6,Cc1ccccc1C(=O)NC(=S)Nc1ccc(N2CCN(C(=O)c3ccccc3)CC2)cc1,-0.446%
7,CC1CN(C(=O)c2cc(COc3c(F)cccc3F)on2)CCN1C (stereo unspecified),8.91%
8,Cc1ccc(-n2c(SCC(=O)N/N=C/C=C/c3ccccc3[N+](=O)[O-])nc3ccccc3c2=O)cc1,12.1%
9,CCOc1ccc(CCNC(=O)CCc2nnc3ccc(N4CCCC4)nn23)cc1OCC,10.2%
10,COc1ccc2c(c1)O/C(=C\c1ccccc1O)C2=O,0.978%
11,CC1CCN(C2=NC(=O)/C(=C/c3ccc(O)cc3)S2)CC1,31.9%
12,CC(Oc1cccc(NC(=O)c2cccs2)c1)C(=O)c1ccccc1 (stereo unspecified),34.3%
13,CC(C)CNC(=O)COC(=O)c1ccccc1OCC(=O)Nc1ccc(Br)cc1,-11.3%
14,N#C/C(=C\c1cccnc1)C(=O)Nc1ccc(SC(F)F)cc1,76.7% (active)
15,Cc1cccc(Oc2c([N+](=O)[O-])c(=O)n(C)c3ccccc23)c1,56% (active)
16,Cc1cccc(C)c1N1C(=O)CN(Cc2ccccc2)C1=S,54.6% (active)
17,COc1ccc(C(=O)O/N=C(\N)Cc2ccc(Cl)cc2Cl)cc1OC,60.3% (active)
18,COc1ccc(CS(=O)/C(Cl)=C(/Cl)C(=O)Nc2ccc(OC)nc2)cc1 (stereo unspecified),85.7% (active)
19,Cc1cc(C)cc(NC(=O)N2CCCCCCC2)c1,27.5%
20,Nc1cc(N)nc(SCC(=O)Nc2cccc(S(=O)(=O)N3CCCCC3)c2)n1,-8.43%
21,Clc1ccc(Cc2nnc(-c3cccs3)o2)cc1,15%

row,SMILES,inhibition
1,C=CCn1c(Cn2nnc3ccccc32)nnc1SCC(=O)N/N=C/c1cc(Br)cc(OC)c1O,7.67%
2,Oc1ccc(-c2nnc(Nc3ccccc3)c3ccccc23)cc1,-5.13%
3,CC(=O)COc1ccc2c(-c3ccccc3)cc(=O)oc2c1,-1.93%
4,Cc1cccc(C)c1NC(=O)C(Cl)C(=O)c1ccccc1 (stereo unspecified),80.7% (active)
5,O=C(Nc1nonc1-c1ccc(Cl)cc1)c1ccco1,29.1%
6,CC(=O)n1cc([C@@H]2C=C(C(=O)N3CCN(Cc4ccc5c(c4)OCO5)CC3)O[C@H](OCc3ccc(CO)cc3)C2)c2ccccc21,5.34%
7,Cc1ccc(S(=O)(=O)N2CCC(C(=O)OCC(=O)N3CC(=O)Nc4ccccc43)CC2)cc1,14.9%
8,Cc1ccc(CNC(=O)Cn2cnc(S(=O)(=O)N3CCCCC3)c2)o1,-6.13%
9,CC(C)(C)OC(=O)NCCCC1=CC2=CC(=O)C(C)(OC(=O)c3ccco3)C(=O)C2=CO1 (stereo unspecified),13.3%
10,Cc1cc(=O)cc(C)[nH]1,9.7%
11,O=C(Nc1ccccc1)c1nnsc1S(=O)(=O)c1ccc(Cl)cc1,59.8% (active)
12,O=C(CNC(=O)C1COc2ccccc2O1)N/N=C/c1cc(Br)c(O)c(Br)c1 (stereo unspecified),12.1%
13,COc1cc(N2C(=O)CSC2=S)cc(OC)c1OC,23.9%
14,O=C(CSc1nnnn1C1CCCC1)N1CCCCC1,4.13%
15,c1ccc(-c2nc(NCc3ccco3)c3ccccc3n2)cc1,53% (active)
16,COc1ccc(N2CCN(C(=O)/C(C#N)=C/c3ccccc3)CC2)cc1,40.6%
17,CCN(C(=O)c1cc([N+](=O)[O-])ccc1NCc1cccnc1)c1ccccc1,24.3%
18,N#C[C@]1(S(=O)(=O)c2ccccc2)C[C@@H]2ON=C(c3cccc(Br)c3)[C@@H]2C1,24.4%
19,O=C(Nc1ccccc1F)c1ccc(S(=O)(=O)N2CCCCCC2)cc1,34.9%
